Assay results reported in paper PMC7862700, “An all-to-all approach to the identification of sequence-specific readers for epigenetic DNA modifications on cytosine”.

Legend:
Assay in all cases: DAPPL (digital affinity profiling via proximity ligation, sequencing); 10 mM Tris-HCl pH 7.5, 50 mM NaCl, 1 mM DTT, 4% glycerol, room temperature, 30 min; GST-TFs on glutathione beads, 16-mer random dsDNA library, 0.1% formaldehyde crosslink after washing; high values mean tight binding
Conditions in all cases: protein: recombinant; tags: N-terminal GST; dsDNA, one strand shown
FLI1 = biological target: T1, FLI1 (Homo sapiens, UniProt Q01543 1-452)
T1 sequence: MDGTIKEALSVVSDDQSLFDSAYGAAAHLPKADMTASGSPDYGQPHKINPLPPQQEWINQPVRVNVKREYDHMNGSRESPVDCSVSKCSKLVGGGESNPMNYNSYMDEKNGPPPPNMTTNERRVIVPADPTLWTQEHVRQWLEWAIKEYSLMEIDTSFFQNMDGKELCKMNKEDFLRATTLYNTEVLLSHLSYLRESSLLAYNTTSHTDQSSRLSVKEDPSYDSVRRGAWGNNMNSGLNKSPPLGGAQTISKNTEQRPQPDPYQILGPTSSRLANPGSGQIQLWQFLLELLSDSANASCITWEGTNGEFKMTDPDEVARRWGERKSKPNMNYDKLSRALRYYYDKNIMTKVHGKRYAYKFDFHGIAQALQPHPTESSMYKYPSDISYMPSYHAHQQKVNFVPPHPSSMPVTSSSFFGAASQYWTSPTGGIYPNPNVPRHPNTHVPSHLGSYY
Summary of the method: (§1)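 Human transcription factors fused to GST were expressed in yeast, captured on glutathione beads, given DNA barcodes and pooled with a GST-only negative control. Pools were incubated with 200 nmole of a 16-mer random double-stranded DNA library in Tris/NaCl/DTT/glycerol buffer at room temperature for 30 min. They were then washed, crosslinked with 0.1% formaldehyde, proximity-ligated (BsaI/T4 ligase, 1 h, 37 °C), PCR-amplified and sequenced on an Illumina NextSeq500. Binding signal is each 6-mer's read frequency for a factor divided by its frequency for the GST control.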

ELK1 = biological target: T2, ELK1 (Homo sapiens, UniProt P19419 1-428)
T2 sequence: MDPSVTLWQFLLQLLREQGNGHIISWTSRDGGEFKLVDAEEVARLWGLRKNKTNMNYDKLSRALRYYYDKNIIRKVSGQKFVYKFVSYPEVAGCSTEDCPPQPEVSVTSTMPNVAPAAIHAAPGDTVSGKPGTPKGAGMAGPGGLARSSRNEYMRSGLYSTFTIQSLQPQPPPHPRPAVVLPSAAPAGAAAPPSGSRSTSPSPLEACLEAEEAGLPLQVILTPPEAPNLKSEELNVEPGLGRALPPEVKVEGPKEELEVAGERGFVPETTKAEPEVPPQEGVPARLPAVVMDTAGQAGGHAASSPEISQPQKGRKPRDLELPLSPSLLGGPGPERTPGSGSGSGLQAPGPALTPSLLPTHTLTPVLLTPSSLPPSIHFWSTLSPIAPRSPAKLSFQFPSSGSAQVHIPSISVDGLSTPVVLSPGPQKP
Summary of the method: as §1

GABPA = biological target: T3, GABPA (Homo sapiens, UniProt Q06546 1-454)
T3 sequence: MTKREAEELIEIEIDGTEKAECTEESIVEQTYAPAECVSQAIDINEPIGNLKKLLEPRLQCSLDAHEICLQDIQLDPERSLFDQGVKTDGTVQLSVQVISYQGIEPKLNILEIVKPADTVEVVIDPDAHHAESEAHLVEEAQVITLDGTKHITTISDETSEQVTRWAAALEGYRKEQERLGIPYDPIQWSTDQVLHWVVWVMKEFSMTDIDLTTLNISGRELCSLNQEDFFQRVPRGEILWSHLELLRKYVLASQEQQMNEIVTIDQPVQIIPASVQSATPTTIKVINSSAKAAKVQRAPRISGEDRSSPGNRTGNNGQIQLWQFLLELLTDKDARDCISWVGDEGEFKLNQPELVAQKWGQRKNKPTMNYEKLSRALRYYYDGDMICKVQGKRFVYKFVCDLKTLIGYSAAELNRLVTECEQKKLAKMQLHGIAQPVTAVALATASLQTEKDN
Summary of the method: as §1

ERG = biological target: T4, ERG (Homo sapiens, UniProt P11308 1-479)
T4 sequence: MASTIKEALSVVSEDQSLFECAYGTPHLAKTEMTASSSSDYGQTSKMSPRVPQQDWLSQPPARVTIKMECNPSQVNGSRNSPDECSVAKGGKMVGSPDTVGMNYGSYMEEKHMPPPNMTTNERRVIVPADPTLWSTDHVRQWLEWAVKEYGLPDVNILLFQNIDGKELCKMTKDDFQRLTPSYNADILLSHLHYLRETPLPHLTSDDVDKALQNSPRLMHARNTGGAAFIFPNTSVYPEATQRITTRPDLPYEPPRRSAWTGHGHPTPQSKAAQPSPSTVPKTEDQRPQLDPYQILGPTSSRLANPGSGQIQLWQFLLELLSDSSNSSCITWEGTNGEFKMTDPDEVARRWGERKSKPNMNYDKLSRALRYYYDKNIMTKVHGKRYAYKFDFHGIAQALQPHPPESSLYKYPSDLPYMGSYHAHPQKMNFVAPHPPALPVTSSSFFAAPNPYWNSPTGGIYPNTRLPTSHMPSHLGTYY
Summary of the method: as §1

ELF1 = ELF1 (Homo sapiens, UniProt P32519 1-619)
ELF1, sequence (P32519 whole entry): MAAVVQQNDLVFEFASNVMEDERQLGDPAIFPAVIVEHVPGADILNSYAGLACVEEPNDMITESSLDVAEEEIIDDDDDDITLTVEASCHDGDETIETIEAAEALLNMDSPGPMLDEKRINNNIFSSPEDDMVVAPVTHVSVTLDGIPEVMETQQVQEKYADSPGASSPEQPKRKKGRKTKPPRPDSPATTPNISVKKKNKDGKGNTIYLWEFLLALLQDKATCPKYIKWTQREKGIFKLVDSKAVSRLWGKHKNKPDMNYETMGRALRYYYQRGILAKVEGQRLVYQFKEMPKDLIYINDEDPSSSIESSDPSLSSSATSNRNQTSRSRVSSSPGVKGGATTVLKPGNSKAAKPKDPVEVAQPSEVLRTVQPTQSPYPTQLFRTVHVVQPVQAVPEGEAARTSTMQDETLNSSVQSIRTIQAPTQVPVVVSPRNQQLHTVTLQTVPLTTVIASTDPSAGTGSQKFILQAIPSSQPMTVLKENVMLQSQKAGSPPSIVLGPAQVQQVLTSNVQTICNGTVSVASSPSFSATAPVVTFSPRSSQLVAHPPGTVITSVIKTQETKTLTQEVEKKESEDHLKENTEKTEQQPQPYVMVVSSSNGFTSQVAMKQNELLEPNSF
Summary of the method: as §1

EHF = biological target: T5, EHF (Homo sapiens, UniProt Q9NZC4 1-300)
T5 sequence: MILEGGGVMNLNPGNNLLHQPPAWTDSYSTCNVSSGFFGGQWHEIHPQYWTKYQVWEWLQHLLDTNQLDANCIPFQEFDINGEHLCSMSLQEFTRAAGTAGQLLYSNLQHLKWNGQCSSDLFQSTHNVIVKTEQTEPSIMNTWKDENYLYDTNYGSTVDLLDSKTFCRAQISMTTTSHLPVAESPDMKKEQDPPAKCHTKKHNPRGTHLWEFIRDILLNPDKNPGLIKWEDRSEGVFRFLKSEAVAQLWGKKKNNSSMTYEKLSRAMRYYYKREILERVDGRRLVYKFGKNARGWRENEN
Summary of the method: as §1

SPI1 = SPI1 (Homo sapiens, UniProt P17947 1-270)
Summary of the method: as §1

SPIB = SPIB (Homo sapiens, UniProt Q01892 1-262)
SPIB, sequence (Q01892 whole entry): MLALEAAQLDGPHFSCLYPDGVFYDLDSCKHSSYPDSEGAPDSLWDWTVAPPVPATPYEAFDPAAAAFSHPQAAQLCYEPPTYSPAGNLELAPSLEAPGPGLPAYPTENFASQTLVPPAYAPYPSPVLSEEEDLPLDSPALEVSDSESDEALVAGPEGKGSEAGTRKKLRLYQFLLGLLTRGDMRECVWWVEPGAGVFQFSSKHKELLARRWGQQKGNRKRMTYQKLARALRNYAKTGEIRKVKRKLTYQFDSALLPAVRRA
Summary of the method: as §1

ELK3 = biological target: T6, ELK3 (Homo sapiens, UniProt P41970 1-407)
T6 sequence: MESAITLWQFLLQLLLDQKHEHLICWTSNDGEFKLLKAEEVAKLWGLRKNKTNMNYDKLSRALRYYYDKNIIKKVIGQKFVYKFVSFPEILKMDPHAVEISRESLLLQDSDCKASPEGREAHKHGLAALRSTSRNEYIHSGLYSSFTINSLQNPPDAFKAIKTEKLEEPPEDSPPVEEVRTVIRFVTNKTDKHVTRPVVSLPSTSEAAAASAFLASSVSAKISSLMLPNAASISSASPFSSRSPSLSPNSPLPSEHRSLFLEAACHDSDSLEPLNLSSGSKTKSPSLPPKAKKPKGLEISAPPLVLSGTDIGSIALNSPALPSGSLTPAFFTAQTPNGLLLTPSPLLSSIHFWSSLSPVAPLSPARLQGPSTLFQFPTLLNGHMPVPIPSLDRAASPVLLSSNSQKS
Summary of the method: as §1

Sequence	binding signal (FLI1)	binding signal (ELK1)	binding signal (GABPA)	binding signal (ERG)	binding signal (ELF1)	binding signal (EHF)	binding signal (SPI1)	binding signal (SPIB)	binding signal (ELK3)
ATAGCA	1.17 fold enrichment (6-mer frequency, TF over GST control)	1.14 fold enrichment (6-mer frequency, TF over GST control)	1.19 fold enrichment (6-mer frequency, TF over GST control)	1.19 fold enrichment (6-mer frequency, TF over GST control)	1.14 fold enrichment (6-mer frequency, TF over GST control)	1.13 fold enrichment (6-mer frequency, TF over GST control)	1.11 fold enrichment (6-mer frequency, TF over GST control)	1.18 fold enrichment (6-mer frequency, TF over GST control)	1.15 fold enrichment (6-mer frequency, TF over GST control)
AGTAAT	1.02 fold enrichment (6-mer frequency, TF over GST control)	1.1 fold enrichment (6-mer frequency, TF over GST control)	1.16 fold enrichment (6-mer frequency, TF over GST control)	1.09 fold enrichment (6-mer frequency, TF over GST control)	1.12 fold enrichment (6-mer frequency, TF over GST control)	1.19 fold enrichment (6-mer frequency, TF over GST control)	1.17 fold enrichment (6-mer frequency, TF over GST control)	1.1 fold enrichment (6-mer frequency, TF over GST control)	1.12 fold enrichment (6-mer frequency, TF over GST control)
ATTGTC	1.17 fold enrichment (6-mer frequency, TF over GST control)	1.07 fold enrichment (6-mer frequency, TF over GST control)	1.16 fold enrichment (6-mer frequency, TF over GST control)	1.13 fold enrichment (6-mer frequency, TF over GST control)	1.13 fold enrichment (6-mer frequency, TF over GST control)	1.08 fold enrichment (6-mer frequency, TF over GST control)	1.05 fold enrichment (6-mer frequency, TF over GST control)	1.14 fold enrichment (6-mer frequency, TF over GST control)	1.35 fold enrichment (6-mer frequency, TF over GST control)
ACTTGT	1.27 fold enrichment (6-mer frequency, TF over GST control)	1.35 fold enrichment (6-mer frequency, TF over GST control)	1.29 fold enrichment (6-mer frequency, TF over GST control)	1.15 fold enrichment (6-mer frequency, TF over GST control)	1.29 fold enrichment (6-mer frequency, TF over GST control)	1.31 fold enrichment (6-mer frequency, TF over GST control)	1.3 fold enrichment (6-mer frequency, TF over GST control)	1.45 fold enrichment (6-mer frequency, TF over GST control)	1.31 fold enrichment (6-mer frequency, TF over GST control)
TACTGC	1.22 fold enrichment (6-mer frequency, TF over GST control)	1.22 fold enrichment (6-mer frequency, TF over GST control)	1.17 fold enrichment (6-mer frequency, TF over GST control)	1.25 fold enrichment (6-mer frequency, TF over GST control)	1.24 fold enrichment (6-mer frequency, TF over GST control)	1.3 fold enrichment (6-mer frequency, TF over GST control)	1.24 fold enrichment (6-mer frequency, TF over GST control)	1.13 fold enrichment (6-mer frequency, TF over GST control)	1.1 fold enrichment (6-mer frequency, TF over GST control)
CGAACA	1.09 fold enrichment (6-mer frequency, TF over GST control)	1.08 fold enrichment (6-mer frequency, TF over GST control)	1.11 fold enrichment (6-mer frequency, TF over GST control)	1.11 fold enrichment (6-mer frequency, TF over GST control)	1.13 fold enrichment (6-mer frequency, TF over GST control)	1.14 fold enrichment (6-mer frequency, TF over GST control)	1.15 fold enrichment (6-mer frequency, TF over GST control)	1.19 fold enrichment (6-mer frequency, TF over GST control)	1.09 fold enrichment (6-mer frequency, TF over GST control)
GCGACC	1.09 fold enrichment (6-mer frequency, TF over GST control)	1.11 fold enrichment (6-mer frequency, TF over GST control)	1.09 fold enrichment (6-mer frequency, TF over GST control)	1.17 fold enrichment (6-mer frequency, TF over GST control)	1.15 fold enrichment (6-mer frequency, TF over GST control)	1.2 fold enrichment (6-mer frequency, TF over GST control)	1.07 fold enrichment (6-mer frequency, TF over GST control)	1.08 fold enrichment (6-mer frequency, TF over GST control)	1.02 fold enrichment (6-mer frequency, TF over GST control)
GAATCC	1.15 fold enrichment (6-mer frequency, TF over GST control)	1.09 fold enrichment (6-mer frequency, TF over GST control)	1.08 fold enrichment (6-mer frequency, TF over GST control)	1.18 fold enrichment (6-mer frequency, TF over GST control)	1.13 fold enrichment (6-mer frequency, TF over GST control)	1.14 fold enrichment (6-mer frequency, TF over GST control)	1.14 fold enrichment (6-mer frequency, TF over GST control)	1.11 fold enrichment (6-mer frequency, TF over GST control)	1.08 fold enrichment (6-mer frequency, TF over GST control)
